The other results are listed elsewhere or left out. Results filed as inconclusive are left out. Calls of active or inactive are those of the source. Calls come from the whole dose curve; as a rule, active = well fitted inhibition curve with a large enough effect in the main read-out, with a control signal flat; inconclusive = small, poorly fitted or top-dose-only effect, or a change in a side signal; inactive = no such curve, though single readings can be large or run the other way.

Caspase-1 (Homo sapiens), sequence (P29466 120-297 limits assumed): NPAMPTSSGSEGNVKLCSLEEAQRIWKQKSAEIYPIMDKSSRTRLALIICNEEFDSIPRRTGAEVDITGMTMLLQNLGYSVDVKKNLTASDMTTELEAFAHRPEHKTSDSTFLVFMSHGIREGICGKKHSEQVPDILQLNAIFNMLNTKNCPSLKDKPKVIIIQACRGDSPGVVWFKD
Caspase-1 (Homo sapiens), sequence (P29466 317-404 limits assumed): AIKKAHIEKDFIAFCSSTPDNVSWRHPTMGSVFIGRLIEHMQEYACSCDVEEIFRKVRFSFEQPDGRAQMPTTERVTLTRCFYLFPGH

In the test the target is Caspase-1 (Homo sapiens) (UniProt P29466). The experiment in a line: Concentration-Response Counterscreen for Redox Active Inhibitors of Caspase-1: Cysteine. As to conditions: recombinant caspase-1, fluorogenic substrate, cysteine buffer; series mostly up to 57.5 µM. The source says:
NIH Molecular Libraries Screening Centers Network [MLSCN]
NIH Chemical Genomics Center [NCGC]
PI Name: Dr. James Wells,
Dr. Enrique Perez-Paya, Dr.Janice Williams, Dr. Dennis Wolan, a person
The caspases (Cysteine Aspartyl Protease) comprise a related family of 14 dimeric proteases that are critical mediators of apoptosis (programmed cell death) and inflammation. The caspases represent an important class of drug targets for stroke, ischemia, cancer and inflammatory diseases. […] One goal of this project was to identify compounds that act as allosteric inhibitors via stabilizing the procaspase form of the enzyme. […]
The biochemical assay was configured using purified caspase 1 at a high enzyme concentration to promote formation of the homodimers and thus facilitate the identification of allosteric inhibitors. […] After initiation of the assay with substrate the plates were rapidly read using an automated robotic system (Kalypsys, Inc.) to maintain consistent timing. […] Product formation was also measured after 1 hour. […]
Caspase 1 was prepared in buffer (50 mM HEPES pH 7.5, 50 mM KCl, 200 mM NaCl, 10 mM Cys (Aldrich cat# 861677), 0.1% CHAPS) at a concentration of 66.6 nM and 3 uL was dispensed to all wells using black solid Kalypsys 1536-well plates. […] The plates were then exposed using 405 nm excitation/520 nm emission filters for 4 sec and read at 20 sec intervals for 3 min. […]
(In general: Counterscreens check selectivity or assay interference.)
In the case of `Cc1nc2c(C(=O)NCc3ccc4c(c3)OCO4)c[nH]n2c(=O)c1Cc1ccccc1F`, the outcome was inactive.

The values are drawn from PubChem BioAssay AID929 (National Center for Advancing Translational Sciences (NCATS), 2007).
